FUS yeast rescue = FUS proteinopathy suppression in yeast; S. cerevisiae FUS-expressing, growth rescue, OD600, 24 h; Potency, µM (top dose mostly 76.6 µM), actives largely listed as activators; 390,000 tested, 0.24% active; AID 1347120;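 note: plate controls were DMSO vehicle for no effect and reference control for full effect; nearly all actives have a fitted effect of over 55% in size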
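Cultures pregrown in 2.5% raffinose medium are shifted to minimal medium containing 2% galactose to express toxic FUS. Compounds are tested at several concentrations. After 24hr at 30C, growth is quantified at 600 nm absorbance.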
Mito fusion act = inhibitors of mitochondrial division or activators of mitochondrial fusion | S. cerevisiae fusion-defective mutant growth rescue, CellTiterGlo 48 h | Potency, µM (top dose mostly 46.1 µM), without a hit: at the highest dose growth rescue (activation), actives largely listed as activators | 320,000 tested, 0.23% active; note: % of control where 0% means no effect; nearly all actives have a fitted effect of over 45% in size
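Yeast fusion mutant, YPEG (non-fermentable carbon), compound, 48 h at 37C non-permissive; CellTiterGlo added, 10 min RT, luminescence read. Rescued growth = division inhibition.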
aSyn rescue = rescues yeast growth from alpha-synuclein toxicity. Yeast expressing alpha-synuclein, growth rescue, BacTiter-Glo, 24 h. Potency, µM (doses to about 46.1 µM), without a hit: top-dose growth rescue (activation), actives largely listed as activators. 370,000 tested, 0.14% active; note: % of control where 0% means no effect; nearly all actives have a fitted effect of over 65% in size
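Readout is rescue of growth in alpha-synuclein-expressing yeast, so inhibitors of toxicity appear as activators. Growth after 24 hr at 30 deg C in galactose medium is quantified by luminescence.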
Abeta rescue = A-beta toxicity reversal in yeast | Potency, µM (top dose mostly 46.1 µM), usual class: activators | yeast expressing A-beta42, growth rescue, OD600, 48 h; response scale: 0% DMSO, 100% iron-clioquinol control | 410,000 tested, 0.063% active; note: nearly all actives have a fitted effect of over 55% in size
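Yeast growth medium received pinned compounds, then yeast cells expressing toxic A-beta were added; plates incubated at 30 C for 48 hr. Growth read as absorbance at 600 nm, normalized to DMSO and equimolar FeCl3 plus clioquinol controls.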
A-T KAP1 phos = potential ataxia-telangiectasia treatment | F2112 A-T fibroblasts, KAP-1 phosphorylation AlphaLISA; neocarzinostatin DNA damage 30 min before lysis | Potency, µM (series often up to 57.5 µM), without a hit: top-dose activation, usual class: activators | 320,000 tested, 0.19% active | AID 485349; note: % of control where 0% means no effect; nearly all actives have a fitted effect of over 45% in size
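hTERT-immortalized A-T patient fibroblasts (F2112), 500 cells/well in OPTI-MEM, 1% FBS, got compounds for 60 min, then NCS for 30 min at 37C. Lysates were then assayed for phospho-KAP-1 by AlphaLISA (anti-pKAP1 donor, anti-KAP1 acceptor beads), 6 hr at 25C.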
TDP43 rescue = TDP-43 toxicity inhibition in yeast | TDP-43 expressing yeast growth rescue, BacTiter-Glo, 24 h | 410,000 tested, 1.8% active | Potency, µM (titrated, usually from 46.1 µM), for the others: top-dose growth rescue (activation), actives largely listed as activators; note: % of control where 0% means no effect; nearly all actives have a fitted effect of over 50% in size
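Cell-based yeast growth screen: TDP-43 expression induced in galactose, inoculum OD600=0.02 after raffinose pregrowth to mid-log. Read-out BacTiter-Glo luminescence at 24 hr, 30 deg C; inhibition of toxicity seen as signal increase.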
Active calls of the source: *; i = inactive; ? = inconclusive; · = not tested or not shown; ! = not confirmed by another sample; [ ] = another dose, or the depositor's remark. In the library only some 2.4% were active in any assay of this set; here they are far more common. Calls come from the whole dose curve; as a rule, active = well fitted curve in the direction sought with a large enough effect; inconclusive = small, poorly fitted or top-dose-only effect, or another doubt; inactive = no such curve, though single readings can be large; an effect the other way counts as inactive or inconclusive. Potency is the fitted concentration of half-maximal effect.

SMILES	FUS yeast rescue	Mito fusion act	aSyn rescue	Abeta rescue	A-T KAP1 phos	TDP43 rescue
COc1ccccc1CNC(=O)c1cc(-c2cc(F)ccc2OC(C)C)n[nH]1	i	·	15%	i	·	25µM*
COC(=O)c1ccc2nc(-c3ccccc3)c(Cc3ccccc3OC)n2c1	i	·	-6%	i	·	35µM*
COc1cc(C)ccc1OCCn1c(-c2ccc(Cl)cc2)nc2ccccc2c1=O	i	·	·	i	·	11%
C=C1C(=O)[C@]23C[C@H]1CCC2[C@]1(C)C(=O)CC[C@@](C)(C(=O)O)C1C[C@@H]3O (stereo partly drawn)	i	·	16µM*	i	·	13µM*
CC(=O)Nc1cccc(C(=O)/C=C/c2ccc(Br)cc2)c1	i	14µM*	-5%	i	25µM*	?
COc1cc(OC)c2c(=O)cc(-c3cccnc3)oc2c1	i	-1%	?	i	0%	1%
CCC[C@H]1NC(=O)[C@H](C)N(C)C(=O)C(C)(C)C(=O)C(C)NC(=O)[C@H](Cc2ccc(OC)cc2)N(C)C(=O)[C@H](C(C)C)N(C)C(=O)CNC(=O)[C@H](CC(C)C)N(C)C(=O)CNC(=O)[C@H]([C@@H](C)CC)OC(=O)[C@H]1C (stereo partly drawn)	?	·	11%	i	13%	35µM*
Cc1cc(C(=O)CSc2cccc[n+]2[O-])c(C)n1-c1ccc(OC(F)F)cc1	i	-6%	-7%	i	?	14µM*
O=C(NCCc1csc(-c2ccc(Cl)cc2)n1)c1cccs1	i	·	·	i	·	18µM*
COc1ccc(OC)c(S(=O)(=O)NCCCn2ccnc2)c1	i	5%	-6%	i	-5%	12%
S=C(Nc1ccccc1Cl)N(Cc1ccccc1)Cc1ccccn1	i	18µM*	9%	?	5%	?
CC(C)C[C@@H]1COc2cc(Br)ccc2S(=O)(=O)N1Cc1cn(CCC2OCCO2)nn1	i	·	·	·	·	·
S=c1[nH]nc(C2CCCCC2)n1/N=C/c1ccccc1	i	-15%	-8%	?	-11%	?
O=C(Nc1ccccc1N1CCOCC1)c1cc2c(s1)CCCCC2	i	-1%	-18%	i	8%	7.9µM*
CC1CCN(c2nc(-c3ccc(C(C)(C)C)cc3)nc3ccccc23)CC1	i	·	·	i	·	16%
CCOC(=O)Nc1nc(-c2ccc(Cl)cc2Cl)cs1	·	12%	-37%	i	22%	11µM*
Cc1ccc(CNc2cc(C(=O)O)ccc2C)s1	i	4%	19%	i	3%	?
COP(=O)(O)C(COCCC(CC(C)C)NC(=O)OCc1ccccc1[N+](=O)[O-])NC(=O)OCc1ccccc1 (stereo not drawn)	i	·	·	·	·	·
O=C(OCc1cc(Cl)cc2c1OCOC2)c1cccnc1Cl	i	·	16µM*	i	-7%	?
CC[C@H](CCCc1ccc(OC)cc1)CCC(=O)N1CCOCC1	i	·	·	·	·	·
COc1cccc(Cn2c(=O)n(-c3ccc(Br)cc3F)c(=O)c3sc4ccccc4c32)c1	i	·	·	i	·	?
CN(C)c1ccc(/C=C2\C(=O)Nc3ccccc32)cc1	·	13µM*	?	·	·	·
CCC(=O)Nc1cccc(C(=O)/C=C/c2cc(Br)ccc2OC)c1	·	-15%	-47%	i	35µM*	-22%
CC(C)CC(=O)Nc1ncc([N+](=O)[O-])s1	i	-7%	?	i	-6%	5%
O=C(NC[C@H]1CCCO1)c1cccc2c1C(=O)c1ccc(-c3ccc(F)cc3OCc3ccccc3)cc1S2(=O)=O	22µM*	·	?	i	8%	-2%
SMILES	FUS yeast rescue	Mito fusion act	aSyn rescue	Abeta rescue	A-T KAP1 phos	TDP43 rescue
CC(C)CCNC(=O)C1COC(O)(C(Cc2ccccc2)NC(=O)[C@@H](NC(=O)OCc2ccccc2)C(C)C)CN1 (stereo partly drawn)	i	·	·	·	·	·
O=S(=O)(NCc1csc(-c2cccnc2)n1)c1ccc(F)cc1	i	-3%	-6%	i	10%	-12%
O=C(NC(=S)Nc1cccc2cccnc12)c1cccs1	i	-3%	16µM*	i	1%	13%
CCc1ccc(/C=C2\SC(=S)N(CCCC(=O)N(CCO)c3ccccc3)C2=O)cc1	22µM*	·	20%	i	·	35µM*
CC(C(=O)Nc1ccccc1)N1C(=O)c2ccccc2C1=O (stereo not drawn)	i	3%	1%	i	1%	9%
Cc1ccccc1NC(=O)c1cc(=O)c2ccccc2o1	i	1%	-10%	i	1%	13µM*
COc1cc(F)c(C2=CC(=O)C[C@H](c3ccc(F)cc3)C2)cc1F	i	0%	9%	i	0%	?
Cc1cc2nc3c(=O)n(C)c(=O)n(C)c3nc2cc1N=CN(C)C	i	·	·	i	·	13%
COCCn1c(SCc2cccc([N+](=O)[O-])c2)nc2ccccc2c1=O	i	12%	2%	i	0%	18µM*
Cc1cccc(Cn2c(-c3cccs3)nc3ccccc32)c1	i	·	-31%	i	·	19%
COc1cccc(C2CC(c3cccc(Br)c3)n3ncnc3N2)c1 (stereo not drawn)	i	6%	9%	i	-2%	20µM*
Nc1cc2nsnc2cc1Br	·	-2%	5%	i	9%	13µM*
O=C(Nc1ccccc1Oc1ccccc1)c1ccccc1F	i	26%	-8%	i	6%	13µM*
O=C(OCCN1CCN(C2CN(Cc3cn(Cc4ccccc4Cl)nn3)S(=O)(=O)C2)CC1)c1cc2ccccc2o1 (stereo not drawn)	i	·	·	·	·	·
CN(CC(=O)Nc1cccc(Cl)c1)S(=O)(=O)/C=C/c1ccccc1	i	·	?	i	·	18µM*
CCOCCCn1c(SCC(=O)Nc2ccc(C)cc2)nc2ccccc2c1=O	i	·	·	i	·	30%
Cc1nn(Cc2ccc(F)cc2)c(C)c1NC(=O)c1cnn2c1NC(c1cccs1)CC2C(F)(F)F (stereo not drawn)	28µM*	0%	0%	i	-1%	-2%
C[C@H]1[C@@H](OC(=O)Nc2ccccc2Cl)CC[C@@]23CCCN2C(=O)CCC[C@@H]13	i	·	·	·	·	·
CCCOc1ccc(CSCCNC(=S)Nc2ccccc2)cc1	i	2%	-3%	?	2%	24%
O=C(c1ccc(N2C(=O)c3ccccc3C2=O)cc1)N1CCN(S(=O)(=O)c2ccccc2F)CC1	28µM*	·	3%	i	·	?
CNc1ccc(-c2nc(-c3ccncc3)no2)cc1[N+](=O)[O-]	i	·	·	i	·	-3%
COCCNc1nc(-c2cc(-c3ccccc3)on2)cc(C(C)C)n1	i	-20%	-12%	i	48%	16µM*

Screening data from PubChem.
